Experimental data from the supplement of paper PMC12350171.
Where a name gives a salt, the structure may show the parent alone.

Each compound was assayed on Haemophilus parainfluenzae (assay: growth AUC normalised to DMSO control (fraction of control); higher = less growth inhibition, active = hit call of the paper). Conditions: 20 µM;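 active = AUC significantly below DMSO controls by Student t-fit with adjusted P under 0.01; inactive = not significantly reduced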.
Method in brief: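 Three biological replicates were carried out, with OD578 read hourly for 24 h. Before inoculation at a starting OD578 of 0.01, pathogens were passaged anaerobically twice; plates were pre-reduced mGAM containing 20 μM compound and 1% DMSO, sealed with breathable membranes, and the Haemophilus parainfluenzae medium carried added hemin and NAD. Area under each growth curve was calculated by the trapezoidal rule up to the exponential-to-stationary transition and normalised to DMSO controls on the same plate.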

Row | SMILES | growth AUC normalised to DMSO control
1 | CC(NCCc1ccc(O)cc1)C(O)c1ccc(O)cc1 (centres undefined) [Ritodrine hydrochloride] | 1 (inactive)
2 | CN1CCc2cccc3c2[C@H]1Cc1ccc(O)c(O)c1-3 [R(-) Apomorphine hydrochloride hemihydrate] | 1.05 (inactive)
3 | CCCOc1ccccc1-c1nc2[nH]nnc2c(=O)[nH]1 [Zaprinast] | 1.01 (inactive)
4 | COc1cc2nc(N3CCN(C(=O)C4CCCO4)CC3)nc(N)c2cc1OC (centres undefined) [Terazosin hydrochloride] | 0.978 (inactive)
5 | CCc1nc(N)nc(N)c1-c1ccc(Cl)cc1 [Pyrimethamine] | 0.201 (active)
6 | COCCOC(=O)C1=C(C)NC(C)=C(C(=O)OC(C)C)C1c1cccc([N+](=O)[O-])c1 (centres undefined) [Nimodipine] | 0.959 (inactive)
7 | NS(=O)(=O)c1cc2c(cc1C(F)(F)F)NCNS2(=O)=O [Hydroflumethiazide] | 0.991 (inactive)
8 | CCCCC(CC)CN1CN(CC(CC)CCCC)CC(C)(N)C1 (centres undefined) [Hexetidine] | 1.08 (inactive)
9 | CCN(CC)CCOC(=O)C1(c2ccc([N+](=O)[O-])cc2)CCCC1 [Nitrocaramiphen hydrochloride] | 1.01 (inactive)
10 | COC(=O)C1=C(C#N)NC(C)=C(C(=O)OC(C)C)C1c1cccc([N+](=O)[O-])c1 (centres undefined) [Nilvadipine] | 0.985 (inactive)
11 | C[C@@](Cc1ccc(O)c(O)c1)(NN)C(=O)O [Carbidopa] | 0.996 (inactive)
12 | CC(C)NCC(O)COc1cccc2[nH]ccc12 (centres undefined) [Pindolol] | 1.05 (inactive)
13 | CN1CCN(C(c2ccccc2)c2ccc(Cl)cc2)CC1 (centres undefined) [Chlorcyclizine hydrochloride] | 0.982 (inactive)
14 | CCCCN1CCCCC1C(=O)Nc1c(C)cccc1C (centres undefined) [Bupivacaine hydrochloride] | 0.967 (inactive)
15 | Cc1ccccc1C(OCCN(C)C)c1ccccc1 (centres undefined) [Orphenadrine hydrochloride] | 0.954 (inactive)
16 | Cc1scc2c1N(C(=O)CN1CCN(C)CC1)c1ccccc1NC2=O [Telenzepine dihydrochloride] | 1 (inactive)
17 | OC(Cn1cncn1)(Cn1cncn1)c1ccc(F)cc1F [Fluconazole] | 1.07 (inactive)
18 | CC(C)C(=O)c1c(C(C)C)nn2ccccc12 [Ibudilast] | 0.811 (inactive)
19 | CC1(C)O[C@@H]2C[C@H]3[C@@H]4CCC5=CC(=O)CC[C@]5(C)[C@@]4(F)[C@@H](O)C[C@]3(C)[C@]2(C(=O)CCl)O1 [Halcinonide] | 1 (inactive)
20 | C#C[C@]1(O)CC[C@H]2[C@@H]3CCc4cc(OC)ccc4[C@H]3CC[C@@]21C [Mestranol] | 1.02 (inactive)

Row | SMILES | growth AUC normalised to DMSO control
21 | O=C(O)c1cn(C2CC2)c2cc(N3CCNCC3)c(F)cc2c1=O [Ciprofloxacin hydrochloride monohydrate] | 0.0495 (active)
22 | CC(C)NCC(O)COc1ccc(CCOCC2CC2)cc1 (centres undefined) [Betaxolol hydrochloride] | 0.988 (inactive)
23 | C#C[C@]1(O)CC[C@H]2[C@@H]3[C@H](C)CC4=C(CCC(=O)C4)[C@H]3CC[C@@]21C [Tibolone] | 0.966 (inactive)
24 | CC(=O)OCC(=O)[C@@]12OC(C)(C)O[C@@H]1C[C@H]1[C@@H]3C[C@H](F)C4=CC(=O)C=C[C@]4(C)[C@@]3(F)[C@@H](O)C[C@@]12C [Fluocinonide] | 0.999 (inactive)
25 | COc1ccc([C@@H]2CC(=O)c3c(O)cc(O[C@@H]4O[C@H](CO[C@@H]5O[C@@H](C)[C@H](O)[C@@H](O)[C@H]5O)[C@@H](O)[C@H](O)[C@H]4O)cc3O2)cc1O [Hesperidin] | 1.07 (inactive)
26 | Cc1ccc(NC(=O)c2ccc(CN3CCN(C)CC3)cc2)cc1Nc1nccc(-c2cccnc2)n1 [Imatinib] | 1.09 (inactive)
27 | CCN(CC)CCc1nc(-c2ccccc2)no1 [Oxolamine citrate salt] | 1.05 (inactive)
28 | CC(CCc1ccc(O)cc1)NCCc1ccc(O)c(O)c1 (centres undefined) [Dobutamine hydrochloride] | 1.05 (inactive)
29 | CC(=C(CCO)SSCC1CCCO1)N(C=O)Cc1cnc(C)nc1N (stereo in doubt) [Fursultiamine hydrochloride] | 0.986 (inactive)
30 | CNCCC(Oc1ccc(C(F)(F)F)cc1)c1ccccc1 (centres undefined) [Fluoxetine hydrochloride] | 1 (inactive)
31 | NCCNCCNCCNCCN [Tetraethylenepentamine pentahydrochloride] | 0.971 (inactive)
32 | COC(c1ccccc1)(c1ccccc1)[C@H](Oc1nc(C)cc(C)n1)C(=O)O [Ambrisentan] | 1.05 (inactive)
33 | CN1CCN2c3ccccc3Cc3ccccc3C2C1 (centres undefined) [Mianserine hydrochloride] | 0.903 (inactive)
34 | COc1ccc(-c2cc(=O)c3c(O)cc(O[C@@H]4O[C@H](CO[C@@H]5O[C@@H](C)[C@H](O)[C@@H](O)[C@H]5O)[C@@H](O)[C@H](O)[C@H]4O)cc3o2)cc1O [Diosmin] | 0.784 (inactive)
35 | Nc1c2c(nc3ccccc13)CCCC2 [Tacrine hydrochloride] | 1.01 (inactive)
36 | COC(=O)Nc1nc2ccc(SC(C)C)cc2[nH]1 [Methiazole] | 1.05 (inactive)
37 | Cc1cccc(C)c1NC(=O)C(C)N (centres undefined) [Tocainide hydrochloride] | 0.99 (inactive)
38 | Cn1c(=O)c2c(ncn2CC(O)CO)n(C)c1=O (centres undefined) [Diprophylline] | 0.994 (inactive)
39 | Cc1cc(-n2c(=O)[nH]c(=O)n(C)c2=O)ccc1Oc1ccc(SC(F)(F)F)cc1 [Toltrazuril] | 0.954 (inactive)
